We go through 17 compounds from ChEMBL document CHEMBL1961873, “Compounds: GSK PKIS; Assays: Nanosyn kinase panel” (2012).

The term inhibition denotes the change of the read-out against control, counted positive when it falls.

For test [1], the system named is Proto-oncogene tyrosine-protein kinase receptor Ret (Homo sapiens), P07949 [Y791F]. To be noted: at 1 µM.
In test [2] the target is Macrophage-stimulating protein receptor (Homo sapiens) (UniProt Q04912). Conditions: at 0.1 µM.
The target is the same in test [3]. To be noted: at 1 µM.
In test [4] the target is Proto-oncogene tyrosine-protein kinase ROS (Homo sapiens) (UniProt P08922). Conditions: at 0.1 µM.
Test [5] shares this target. To be noted: at 1 µM.
Test [6] deals with Proto-oncogene tyrosine-protein kinase Src (Homo sapiens) (UniProt P12931). To be noted: at 0.1 µM.
The target is the same in test [7]. To be noted: at 1 µM.
In test [8] the target is Tyrosine-protein kinase Srms (Homo sapiens) (UniProt Q9H3Y6). Conditions: at 0.1 µM.
For test [9] the target is unchanged. To be noted: at 1 µM.
In test [10] the target is Tyrosine-protein kinase SYK (Homo sapiens) (UniProt P43405). To be noted: at 0.1 µM.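 Further: reported percentages are mean inhibition values for SYK.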

Sequence of Proto-oncogene tyrosine-protein kinase receptor Ret (Homo sapiens), P07949 [Y791F] (P07949 whole entry Y791F): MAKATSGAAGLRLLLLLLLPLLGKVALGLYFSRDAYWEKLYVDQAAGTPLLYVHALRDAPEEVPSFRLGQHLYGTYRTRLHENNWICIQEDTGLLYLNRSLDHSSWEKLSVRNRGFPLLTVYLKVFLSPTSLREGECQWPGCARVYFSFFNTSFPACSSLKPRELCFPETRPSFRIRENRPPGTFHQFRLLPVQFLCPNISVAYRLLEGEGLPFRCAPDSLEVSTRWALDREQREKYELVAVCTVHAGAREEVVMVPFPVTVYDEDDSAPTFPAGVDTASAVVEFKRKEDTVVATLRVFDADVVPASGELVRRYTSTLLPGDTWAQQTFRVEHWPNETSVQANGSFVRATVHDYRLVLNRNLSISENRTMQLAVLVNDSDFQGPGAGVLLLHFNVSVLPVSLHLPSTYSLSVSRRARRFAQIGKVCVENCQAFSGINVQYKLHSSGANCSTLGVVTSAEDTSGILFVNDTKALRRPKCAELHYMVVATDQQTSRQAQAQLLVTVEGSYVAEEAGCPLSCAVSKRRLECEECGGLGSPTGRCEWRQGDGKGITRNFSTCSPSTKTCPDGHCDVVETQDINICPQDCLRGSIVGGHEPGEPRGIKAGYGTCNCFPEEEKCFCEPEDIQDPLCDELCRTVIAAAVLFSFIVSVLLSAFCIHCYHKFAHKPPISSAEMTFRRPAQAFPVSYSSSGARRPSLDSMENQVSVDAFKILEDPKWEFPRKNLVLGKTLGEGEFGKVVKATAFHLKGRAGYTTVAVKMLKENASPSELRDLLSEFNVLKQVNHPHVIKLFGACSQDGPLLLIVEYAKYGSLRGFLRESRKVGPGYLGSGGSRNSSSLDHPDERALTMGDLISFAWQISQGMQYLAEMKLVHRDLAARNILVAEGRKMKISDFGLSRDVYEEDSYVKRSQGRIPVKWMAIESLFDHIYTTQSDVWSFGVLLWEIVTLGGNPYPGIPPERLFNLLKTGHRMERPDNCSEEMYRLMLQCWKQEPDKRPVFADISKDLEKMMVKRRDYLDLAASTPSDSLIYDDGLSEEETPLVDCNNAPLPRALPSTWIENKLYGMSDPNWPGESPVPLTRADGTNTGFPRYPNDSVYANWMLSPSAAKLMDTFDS
Sequence of Tyrosine-protein kinase Srms (Homo sapiens) (Q9H3Y6 whole entry): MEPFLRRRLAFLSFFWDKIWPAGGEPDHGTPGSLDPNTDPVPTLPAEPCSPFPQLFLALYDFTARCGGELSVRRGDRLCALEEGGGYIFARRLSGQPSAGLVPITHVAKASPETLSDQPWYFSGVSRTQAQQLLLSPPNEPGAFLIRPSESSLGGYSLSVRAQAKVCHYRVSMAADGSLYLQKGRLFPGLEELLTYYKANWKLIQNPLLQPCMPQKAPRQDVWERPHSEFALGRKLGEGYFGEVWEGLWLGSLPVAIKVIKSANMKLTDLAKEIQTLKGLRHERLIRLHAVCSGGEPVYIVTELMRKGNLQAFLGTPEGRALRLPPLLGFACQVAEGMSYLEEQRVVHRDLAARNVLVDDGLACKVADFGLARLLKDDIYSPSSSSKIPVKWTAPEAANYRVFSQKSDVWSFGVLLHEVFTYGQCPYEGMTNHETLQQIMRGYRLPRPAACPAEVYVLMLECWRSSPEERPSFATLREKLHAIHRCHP
Sequence of Proto-oncogene tyrosine-protein kinase ROS (Homo sapiens) (P08922 whole entry): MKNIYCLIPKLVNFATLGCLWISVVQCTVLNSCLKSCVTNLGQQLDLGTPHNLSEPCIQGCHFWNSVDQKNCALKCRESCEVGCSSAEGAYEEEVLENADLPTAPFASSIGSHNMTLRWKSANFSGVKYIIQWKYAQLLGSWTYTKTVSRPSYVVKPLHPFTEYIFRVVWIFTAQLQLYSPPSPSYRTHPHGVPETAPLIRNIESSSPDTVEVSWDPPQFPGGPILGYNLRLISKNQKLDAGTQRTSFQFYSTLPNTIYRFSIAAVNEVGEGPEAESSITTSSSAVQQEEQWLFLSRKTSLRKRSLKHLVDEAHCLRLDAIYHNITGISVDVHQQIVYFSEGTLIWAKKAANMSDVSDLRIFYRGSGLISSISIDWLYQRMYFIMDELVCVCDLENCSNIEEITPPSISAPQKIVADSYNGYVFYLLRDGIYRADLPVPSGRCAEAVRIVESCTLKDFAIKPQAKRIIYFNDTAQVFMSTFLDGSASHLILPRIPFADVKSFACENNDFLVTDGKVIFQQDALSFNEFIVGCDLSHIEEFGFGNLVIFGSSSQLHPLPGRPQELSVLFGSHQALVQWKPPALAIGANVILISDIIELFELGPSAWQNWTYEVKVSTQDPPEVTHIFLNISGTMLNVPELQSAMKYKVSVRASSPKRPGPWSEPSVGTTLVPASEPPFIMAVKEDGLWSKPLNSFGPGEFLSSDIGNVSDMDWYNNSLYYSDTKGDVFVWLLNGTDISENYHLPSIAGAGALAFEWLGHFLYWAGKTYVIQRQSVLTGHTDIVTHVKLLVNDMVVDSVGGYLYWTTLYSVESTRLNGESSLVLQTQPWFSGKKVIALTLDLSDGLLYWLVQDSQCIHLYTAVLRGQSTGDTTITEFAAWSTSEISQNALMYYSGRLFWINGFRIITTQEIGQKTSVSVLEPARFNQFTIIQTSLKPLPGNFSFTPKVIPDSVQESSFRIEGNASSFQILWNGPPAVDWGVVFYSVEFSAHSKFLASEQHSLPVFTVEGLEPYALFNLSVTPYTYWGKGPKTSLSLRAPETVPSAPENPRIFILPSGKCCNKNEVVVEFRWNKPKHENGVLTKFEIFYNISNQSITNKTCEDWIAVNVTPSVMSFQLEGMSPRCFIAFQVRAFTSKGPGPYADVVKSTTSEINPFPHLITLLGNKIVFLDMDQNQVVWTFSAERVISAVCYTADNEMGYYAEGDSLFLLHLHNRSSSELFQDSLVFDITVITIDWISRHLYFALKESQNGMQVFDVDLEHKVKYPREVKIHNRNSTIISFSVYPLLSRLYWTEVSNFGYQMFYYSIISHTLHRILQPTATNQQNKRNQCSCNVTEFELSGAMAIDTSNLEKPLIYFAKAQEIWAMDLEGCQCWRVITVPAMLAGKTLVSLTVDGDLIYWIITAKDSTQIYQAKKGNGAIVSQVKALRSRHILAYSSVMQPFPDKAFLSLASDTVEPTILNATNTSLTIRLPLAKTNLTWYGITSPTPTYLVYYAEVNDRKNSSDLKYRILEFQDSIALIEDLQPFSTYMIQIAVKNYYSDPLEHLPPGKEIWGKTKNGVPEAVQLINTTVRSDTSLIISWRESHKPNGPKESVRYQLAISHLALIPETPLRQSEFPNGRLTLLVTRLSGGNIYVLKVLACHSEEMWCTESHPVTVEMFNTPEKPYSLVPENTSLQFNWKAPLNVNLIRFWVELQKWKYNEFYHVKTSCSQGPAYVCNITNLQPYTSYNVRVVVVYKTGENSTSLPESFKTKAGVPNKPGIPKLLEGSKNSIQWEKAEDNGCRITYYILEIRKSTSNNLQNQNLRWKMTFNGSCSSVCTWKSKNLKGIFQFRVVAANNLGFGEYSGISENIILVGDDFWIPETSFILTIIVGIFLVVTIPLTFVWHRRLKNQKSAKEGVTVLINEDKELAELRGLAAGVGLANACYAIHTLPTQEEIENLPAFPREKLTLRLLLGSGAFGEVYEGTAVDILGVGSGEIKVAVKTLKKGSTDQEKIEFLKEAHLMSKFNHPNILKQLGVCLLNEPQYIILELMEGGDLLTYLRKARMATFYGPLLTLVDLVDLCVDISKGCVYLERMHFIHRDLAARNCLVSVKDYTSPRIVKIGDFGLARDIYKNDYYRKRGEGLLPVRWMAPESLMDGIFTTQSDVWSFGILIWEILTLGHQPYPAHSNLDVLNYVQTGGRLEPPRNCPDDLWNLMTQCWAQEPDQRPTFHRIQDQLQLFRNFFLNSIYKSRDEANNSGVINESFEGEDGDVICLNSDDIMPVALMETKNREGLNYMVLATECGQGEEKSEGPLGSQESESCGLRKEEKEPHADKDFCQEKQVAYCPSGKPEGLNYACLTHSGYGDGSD
Sequence of Proto-oncogene tyrosine-protein kinase Src (Homo sapiens) (P12931 2-536 limits assumed): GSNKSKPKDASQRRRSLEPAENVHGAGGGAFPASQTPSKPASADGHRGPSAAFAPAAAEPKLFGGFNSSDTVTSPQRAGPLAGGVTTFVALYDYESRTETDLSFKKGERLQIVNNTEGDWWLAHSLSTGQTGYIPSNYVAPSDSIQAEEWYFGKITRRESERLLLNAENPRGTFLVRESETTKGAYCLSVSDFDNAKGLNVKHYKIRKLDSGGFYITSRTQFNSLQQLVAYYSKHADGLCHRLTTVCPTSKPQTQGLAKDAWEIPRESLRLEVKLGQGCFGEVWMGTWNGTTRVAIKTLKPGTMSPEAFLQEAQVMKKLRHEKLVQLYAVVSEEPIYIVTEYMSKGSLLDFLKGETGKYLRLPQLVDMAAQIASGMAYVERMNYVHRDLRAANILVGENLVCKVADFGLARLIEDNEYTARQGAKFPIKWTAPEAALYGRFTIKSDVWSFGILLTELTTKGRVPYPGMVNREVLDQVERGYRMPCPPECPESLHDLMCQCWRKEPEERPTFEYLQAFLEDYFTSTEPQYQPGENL

For the compound `CN1CCC(C(=O)Nc2n[nH]c3nnc(-c4ccccc4)cc23)CC1`, the inhibition is 10% in test [1]; -1.52% in [2]; 14.1% in test [3]; 5.55% in test [4]; 9.8% in test [5]; 9.17% in [6]. The inhibition in [7] was 8.13%; in [8] it was -0.14%; in [9], -5.75%; in [10] it was -4.25%.
Regarding `Cc1cccc(-c2n[nH]cc2-c2ccc3ncccc3n2)n1`, the inhibition in test [1] was 18.7%; in test [2], 3.7%; in [3], 1.79%; in test [4] it was 1.26%; in test [5], 4.08%; in test [6], 2.63%. Moreover, the inhibition is 3.67% in test [7], 0.03% in [8], 3.34% in test [9] and 1.27% in [10].
Turning to `Cn1cc(C=C2C(=O)Nc3cccnc32)c2ccccc21`, the inhibition in [2] stood at 3.7%; in test [3] it was 0.13%; in test [4], 4.42%; in [5], 10.1%; in test [6] it was 12.8%; in test [7], 42.2%. Moreover, the inhibition in test [8] is -1.82%; in test [9] it was 0.18%; in test [10], 3.56%.
With `COc1cccc(-n2ncc3c(N/N=C/c4cccc(F)c4)ncnc32)c1`, the inhibition in test [1] was 19.5%; in test [2], 7.02%; in test [3] it was 24.4%; in [4] it was 3.12%; in [5], 10.6%; in test [6], 0.4%. In addition, the inhibition was 57.2% in test [7], -0.72% in test [8], 2.55% in test [9] and 9.4% in test [10].
For the compound `Nc1nc(-c2ccccn2)c(-c2ccc3ncccc3n2)s1`, the inhibition in test [1] came out at 10.2%; in test [2] it was 3.66%; in [3], 6.53%; in test [4], 2.94%; in test [5], 4.03%; in test [6] it was 0.7%. Besides, the inhibition in test [7] was 7.78%; in test [8], -0.44%; in test [9] it was -2.72%; in [10], -1.33%.
Turning to `O=C(Nc1n[nH]c2nc(-c3ccco3)c(Br)cc12)C1CC1`, the inhibition is -2.51% in test [1]; 1.47% in test [2]; 4.05% in [3]; 3.63% in test [4]; 3.03% in [5]; 12.5% in test [6]. Further, the inhibition in test [7] was 14.2%; in [8], -2.24%; in test [9], -0.3%; in [10] it was 0.12%.
Turning to `COc1ccccc1Nc1ncc(-c2ccccc2)o1`, the inhibition in test [2] worked out at 6.08%; in test [3], 1.59%; in test [4], 5.04%; in [5], 11.2%; in test [6] it was 8.59%; in test [7], 11.2%. Moreover, the inhibition in [8] was -1.24%; in test [9], 2.11%; in test [10], -1.37%.
In the case of `CCCN1CCC(Oc2cc(Nc3nc(Nc4cccc(F)c4C(N)=O)c4cc[nH]c4n3)c(OC)cc2Cl)CC1`, the inhibition in test [1] is 16.9%; in test [2] it was 1.16%; in [3], 6.9%; in test [4], 8.27%; in [5], 38.9%; in [6] it was -3.73%. Also, the inhibition in test [7] was 6.62%; in test [8], 2.85%; in test [9], 0.37%; in test [10], 1.01%.
In the case of `CCn1c(-c2nonc2N)nc2cncc(C(=O)N3CC[C@H](N)C3)c21`, the inhibition was 13.9% in test [1]; 2.92% in test [2]; 6.19% in [3]; 7.46% in test [4]; 6.07% in test [5]; -1.35% in test [6]. Moreover, the inhibition in test [7] is 7.23%; in test [8], 0.37%; in test [9], -0.65%; in test [10], -5.72%.
As to `COc1cc(C=NNc2ncnc3c2cnn3-c2ccccc2)ccc1O`, the inhibition in [1] was found to be 75.1%; in test [2], 23.7%; in test [3] it was 64.5%; in test [4], 7.09%; in test [5], 31.2%; in test [6] it was 28.6%. Also, the inhibition in test [7] is 79%; in test [8], 1.17%; in test [9], 4.56%; in test [10], -2.75%.
In the case of `COc1ccc(COc2ccc(Cc3cnc(N)nc3N)cc2OC)cc1`, the inhibition in test [1] is 4.28%; in [2], 1.99%; in [3] it was 5.55%; in [4], 5.47%; in test [5], 4.98%; in test [6], 3.77%. In addition, the inhibition was 1.97% in [7], 1.82% in [8], 1.88% in test [9] and 1.51% in test [10].
For the compound `CC(C)=Cc1cccc2c1/C(=N/Nc1ccc(S(N)(=O)=O)cc1)C(=O)N2`, the inhibition in [1] is 50.3%; in test [2], 2.03%; in test [3], 4.1%; in test [4], -0.28%; in [5] it was 20%; in test [6], 10.8%. Moreover, the inhibition in test [7] amounted to 46.4%; in [8] it was 3.21%; in [9] it was 4.02%; in test [10] it was 2.78%.
With `COc1ccc(-c2coc3ncnc(N)c23)cc1`, the inhibition in test [1] worked out at 11%; in test [2], 8.95%; in test [3], 5.93%; in test [4], 6.03%; in test [5] it was 7.88%; in test [6], 5.47%. The inhibition in [7] is 8.84%; in [8], -2.61%; in test [9] it was -2.53%; in test [10], -0.77%.
As to `Nc1ncnc2occ(-c3ccc(NC(=O)Nc4cc(C(F)(F)F)cc(C(F)(F)F)c4)cc3)c12`, the inhibition was 75.6% in test [1]; -3.85% in [2]; 7.91% in test [3]; 1.98% in test [4]; 15.9% in [5]; -4.73% in test [6]. Also, the inhibition in [7] is 24.4%; in test [8], -0.11%; in test [9], -0.05%; in test [10] it was -5.69%.
For the compound `COc1cc2ncn(-c3cc(O[C@H](C)c4ccccc4Cl)c(C(N)=O)s3)c2cc1OC`, the inhibition is 63.8% in [1]; 14.8% in test [2]; 17.8% in test [3]; 10.7% in [4]; 36.5% in test [5]; 7.81% in [6]. For the same compound, the inhibition in test [7] worked out at 40.7%; in [8], 2.69%; in [9] it was 6.05%; in test [10], 1.76%.
Consider `CCn1c(-c2nonc2N)nc2ccncc21`, for which the inhibition in test [1] is 1.54%; in test [2], 0.89%; in test [3] it was 0.11%; in test [4] it was 2.31%; in test [5] it was 2.5%; in test [6], 8.34%. The inhibition is 4.59% in test [7], -0.44% in test [8], -0.79% in test [9] and 0.22% in test [10].
Regarding `N#Cc1c(NC(=O)c2cccc3ccccc23)sc2c1CCCC2`, the inhibition in test [1] stood at 2.2%; in test [2], 1.52%; in test [3], 3.88%; in test [4] it was 3.2%; in [5], 5.26%; in [6], 12.3%. Besides, the inhibition is 7.06% in [7], -0.23% in [8], -0.56% in [9] and -4.41% in test [10].
